The text below walks through data of publication PMC7862700, “An all-to-all approach to the identification of sequence-specific readers for epigenetic DNA modifications on cytosine”.

Assay in all cases: DAPPL (digital affinity profiling via proximity ligation, sequencing); 10 mM Tris-HCl pH 7.5, 50 mM NaCl, 1 mM DTT, 4% glycerol, room temperature, 30 min; GST-TFs on glutathione beads, 16-mer random dsDNA library, 0.1% formaldehyde crosslink after washing; high values mean tight binding
One assay concerns the target T1, SPIC (Homo sapiens, UniProt Q8N5J4 1-248).
T1 sequence: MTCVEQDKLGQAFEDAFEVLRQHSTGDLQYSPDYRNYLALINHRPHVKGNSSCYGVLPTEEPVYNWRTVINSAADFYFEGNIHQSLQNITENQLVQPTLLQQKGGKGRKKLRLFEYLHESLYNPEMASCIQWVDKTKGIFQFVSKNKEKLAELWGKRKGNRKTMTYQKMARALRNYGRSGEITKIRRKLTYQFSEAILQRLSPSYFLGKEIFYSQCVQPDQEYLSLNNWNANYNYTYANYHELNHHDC
Conditions: protein: recombinant; tags: N-terminal GST; dsDNA, one strand shown. The method in brief:
(§1)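 Binding signal is defined as a hexamer's read frequency for one factor over its frequency for the tag-only sample. To obtain reads, GST-fused human transcription factors were expressed in yeast, captured on glutathione beads, barcoded with DNA and pooled with that sample. Pools met 200 nmole of a 16-mer random double-stranded DNA library in Tris/NaCl/DTT/glycerol buffer for 30 min at room temperature before washing, 0.1% formaldehyde crosslinking, proximity ligation (BsaI/T4 ligase, 1 h, 37 °C), PCR and Illumina NextSeq500 sequencing.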

Another assay deals with HSF1 (Homo sapiens, UniProt Q00613 1-529). The settings on record: protein: recombinant; tags: N-terminal GST; chain copies: 3; dsDNA, one strand shown. The method in brief: as §1
The next assay concerns the target CRX (Homo sapiens, UniProt O43186 1-299). Conditions: protein: recombinant; tags: N-terminal GST; dsDNA, one strand shown. The method in brief: as §1
The target in another assay is T2, ETV7 (Homo sapiens, UniProt Q9Y603 1-341).
T2 sequence: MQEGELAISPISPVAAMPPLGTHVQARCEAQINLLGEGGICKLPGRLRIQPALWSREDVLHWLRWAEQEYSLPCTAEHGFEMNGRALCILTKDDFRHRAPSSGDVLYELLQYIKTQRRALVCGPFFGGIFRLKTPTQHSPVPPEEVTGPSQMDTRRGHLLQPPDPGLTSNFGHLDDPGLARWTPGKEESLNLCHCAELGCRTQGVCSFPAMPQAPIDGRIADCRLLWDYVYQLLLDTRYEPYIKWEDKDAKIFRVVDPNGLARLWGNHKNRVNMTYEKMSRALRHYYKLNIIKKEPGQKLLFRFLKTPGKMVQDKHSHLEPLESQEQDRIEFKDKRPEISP
Conditions: protein: recombinant; tags: N-terminal GST; dsDNA, one strand shown. The method in brief:
as §1

For the next assay, the target named is T3, ETV3L (Homo sapiens, UniProt Q6ZN32 1-361).
T3 sequence: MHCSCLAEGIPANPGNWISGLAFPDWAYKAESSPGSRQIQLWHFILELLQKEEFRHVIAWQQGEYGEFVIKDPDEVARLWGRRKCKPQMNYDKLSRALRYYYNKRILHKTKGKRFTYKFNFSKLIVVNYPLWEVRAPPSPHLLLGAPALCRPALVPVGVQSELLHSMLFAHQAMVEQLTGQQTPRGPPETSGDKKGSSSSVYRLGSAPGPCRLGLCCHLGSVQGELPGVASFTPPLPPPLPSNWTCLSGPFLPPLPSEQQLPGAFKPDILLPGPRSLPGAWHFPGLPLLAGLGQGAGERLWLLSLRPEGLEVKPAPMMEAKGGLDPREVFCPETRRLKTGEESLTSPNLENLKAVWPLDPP
The settings on record: protein: recombinant; tags: N-terminal GST; dsDNA, one strand shown. The method in brief: as §1

The target of the next assay is T4, SPDEF (Homo sapiens, UniProt O95238 1-335).
T4 sequence: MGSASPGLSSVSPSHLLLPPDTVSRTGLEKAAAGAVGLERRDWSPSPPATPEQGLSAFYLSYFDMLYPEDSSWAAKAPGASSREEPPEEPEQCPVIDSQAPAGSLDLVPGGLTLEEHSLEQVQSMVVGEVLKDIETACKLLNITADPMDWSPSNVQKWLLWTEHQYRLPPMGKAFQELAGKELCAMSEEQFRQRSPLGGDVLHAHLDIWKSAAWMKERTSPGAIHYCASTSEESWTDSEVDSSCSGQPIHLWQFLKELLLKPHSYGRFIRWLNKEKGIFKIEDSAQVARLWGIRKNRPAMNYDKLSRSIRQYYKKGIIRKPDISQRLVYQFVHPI
The settings on record: protein: recombinant; tags: N-terminal GST; dsDNA, one strand shown. In a few lines:
as §1

A further assay concerns the target T5, ETV3 (Homo sapiens, UniProt P41162-2 1-143).
T5 sequence: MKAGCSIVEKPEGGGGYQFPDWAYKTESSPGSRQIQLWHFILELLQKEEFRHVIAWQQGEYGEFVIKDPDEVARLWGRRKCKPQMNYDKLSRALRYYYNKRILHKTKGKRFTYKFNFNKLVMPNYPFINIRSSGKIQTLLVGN
Conditions: protein: recombinant; tags: N-terminal GST; dsDNA, one strand shown. In a few lines:
as §1

For a further assay, the target named is T6, EHF (Homo sapiens, UniProt Q9NZC4 1-300).
T6 sequence: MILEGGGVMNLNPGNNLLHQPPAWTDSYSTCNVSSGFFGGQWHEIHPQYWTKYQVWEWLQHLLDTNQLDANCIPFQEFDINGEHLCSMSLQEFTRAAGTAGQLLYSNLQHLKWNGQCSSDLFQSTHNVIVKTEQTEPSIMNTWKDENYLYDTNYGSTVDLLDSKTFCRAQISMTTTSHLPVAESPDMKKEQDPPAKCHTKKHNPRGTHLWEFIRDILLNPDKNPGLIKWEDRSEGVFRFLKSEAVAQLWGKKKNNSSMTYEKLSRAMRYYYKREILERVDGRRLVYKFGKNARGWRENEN
Conditions: protein: recombinant; tags: N-terminal GST; dsDNA, one strand shown. In a few lines:
as §1

Another assay deals with ELF1 (Homo sapiens, UniProt P32519 1-619). The settings on record: protein: recombinant; tags: N-terminal GST; dsDNA, one strand shown. The method in brief:
as §1

A further assay has as its target T7, ELK3 (Homo sapiens, UniProt P41970 1-407).
T7 sequence: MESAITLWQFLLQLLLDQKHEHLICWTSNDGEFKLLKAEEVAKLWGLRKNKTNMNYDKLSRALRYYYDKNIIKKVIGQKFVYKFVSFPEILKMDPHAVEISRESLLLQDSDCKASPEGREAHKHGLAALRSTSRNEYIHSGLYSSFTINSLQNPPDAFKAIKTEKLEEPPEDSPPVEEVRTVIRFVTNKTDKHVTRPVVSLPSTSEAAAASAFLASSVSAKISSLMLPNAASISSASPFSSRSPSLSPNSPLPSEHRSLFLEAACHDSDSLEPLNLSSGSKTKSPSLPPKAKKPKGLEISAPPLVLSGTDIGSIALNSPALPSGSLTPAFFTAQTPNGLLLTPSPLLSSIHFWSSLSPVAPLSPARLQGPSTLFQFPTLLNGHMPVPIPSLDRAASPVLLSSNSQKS
Conditions: protein: recombinant; tags: N-terminal GST; dsDNA, one strand shown. In a few lines: as §1

Another assay has as its target ETV1 (Homo sapiens, UniProt P50549 1-477). The settings on record: protein: recombinant; tags: N-terminal GST; dsDNA, one strand shown. The method in brief: as §1
The target of another assay is SPIB (Homo sapiens, UniProt Q01892 1-262). The settings on record: protein: recombinant; tags: N-terminal GST; dsDNA, one strand shown. In a few lines:
as §1

Sequence of CRX (O43186 whole entry): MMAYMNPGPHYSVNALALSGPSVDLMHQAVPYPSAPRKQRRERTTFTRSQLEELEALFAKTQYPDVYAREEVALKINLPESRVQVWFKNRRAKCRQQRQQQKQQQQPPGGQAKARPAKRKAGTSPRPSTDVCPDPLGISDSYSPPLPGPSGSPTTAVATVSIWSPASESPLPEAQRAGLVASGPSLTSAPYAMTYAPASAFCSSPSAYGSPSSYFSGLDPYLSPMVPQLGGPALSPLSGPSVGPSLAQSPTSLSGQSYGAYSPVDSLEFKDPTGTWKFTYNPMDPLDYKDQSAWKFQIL
Sequence of HSF1 (Q00613 whole entry): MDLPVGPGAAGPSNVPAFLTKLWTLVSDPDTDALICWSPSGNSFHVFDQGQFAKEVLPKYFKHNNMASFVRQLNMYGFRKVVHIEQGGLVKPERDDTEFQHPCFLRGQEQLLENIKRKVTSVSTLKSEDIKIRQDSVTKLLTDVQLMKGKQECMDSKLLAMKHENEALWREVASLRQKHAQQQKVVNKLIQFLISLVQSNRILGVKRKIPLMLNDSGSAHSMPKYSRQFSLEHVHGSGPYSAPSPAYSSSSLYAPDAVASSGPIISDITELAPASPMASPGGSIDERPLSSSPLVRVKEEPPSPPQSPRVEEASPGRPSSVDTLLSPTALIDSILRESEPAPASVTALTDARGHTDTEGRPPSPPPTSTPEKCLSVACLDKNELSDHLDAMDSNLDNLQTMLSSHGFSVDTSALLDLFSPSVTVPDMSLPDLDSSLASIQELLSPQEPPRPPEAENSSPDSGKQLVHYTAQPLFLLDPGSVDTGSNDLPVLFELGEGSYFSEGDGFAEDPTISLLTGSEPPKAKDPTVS
Sequence of ELF1 (P32519 whole entry): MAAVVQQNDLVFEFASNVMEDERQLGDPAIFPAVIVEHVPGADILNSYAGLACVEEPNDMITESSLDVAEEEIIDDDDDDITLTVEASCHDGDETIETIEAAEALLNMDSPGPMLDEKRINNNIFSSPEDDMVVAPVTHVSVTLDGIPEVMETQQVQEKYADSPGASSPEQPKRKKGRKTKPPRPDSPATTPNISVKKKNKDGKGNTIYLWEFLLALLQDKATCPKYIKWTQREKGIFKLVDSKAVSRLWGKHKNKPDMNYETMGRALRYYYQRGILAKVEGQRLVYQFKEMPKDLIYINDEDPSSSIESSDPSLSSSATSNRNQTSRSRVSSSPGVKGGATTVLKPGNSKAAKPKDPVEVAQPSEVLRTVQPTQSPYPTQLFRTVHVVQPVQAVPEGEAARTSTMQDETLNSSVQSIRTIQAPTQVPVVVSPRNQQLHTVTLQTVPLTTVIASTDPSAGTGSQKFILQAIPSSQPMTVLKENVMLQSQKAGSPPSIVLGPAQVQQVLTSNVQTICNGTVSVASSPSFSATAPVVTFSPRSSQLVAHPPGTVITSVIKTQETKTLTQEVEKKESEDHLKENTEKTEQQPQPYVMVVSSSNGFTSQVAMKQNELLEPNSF
Sequence of ETV1 (P50549 whole entry): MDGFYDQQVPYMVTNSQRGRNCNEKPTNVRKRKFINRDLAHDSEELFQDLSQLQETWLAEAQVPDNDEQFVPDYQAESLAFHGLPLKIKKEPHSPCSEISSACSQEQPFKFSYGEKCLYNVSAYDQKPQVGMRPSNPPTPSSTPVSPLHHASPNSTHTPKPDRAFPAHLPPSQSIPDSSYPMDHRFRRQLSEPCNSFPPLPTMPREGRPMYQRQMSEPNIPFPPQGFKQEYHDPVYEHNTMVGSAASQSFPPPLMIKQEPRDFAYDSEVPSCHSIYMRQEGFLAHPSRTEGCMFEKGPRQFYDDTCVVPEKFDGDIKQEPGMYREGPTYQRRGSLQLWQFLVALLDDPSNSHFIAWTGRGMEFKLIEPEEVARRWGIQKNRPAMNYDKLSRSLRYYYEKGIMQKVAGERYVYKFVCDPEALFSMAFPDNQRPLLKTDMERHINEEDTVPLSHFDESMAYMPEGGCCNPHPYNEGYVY
Sequence of SPIB (Q01892 whole entry): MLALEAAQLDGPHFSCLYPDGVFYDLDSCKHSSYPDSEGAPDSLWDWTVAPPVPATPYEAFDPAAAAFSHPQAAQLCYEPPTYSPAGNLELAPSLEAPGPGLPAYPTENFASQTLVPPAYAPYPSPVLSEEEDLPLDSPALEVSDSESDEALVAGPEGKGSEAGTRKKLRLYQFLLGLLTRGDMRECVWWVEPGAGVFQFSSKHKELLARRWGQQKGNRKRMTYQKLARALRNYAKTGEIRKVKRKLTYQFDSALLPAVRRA

In the case of ATGGGA, the binding signal with SPIC is 1.05 fold enrichment (6-mer frequency, TF over GST control).

With TCAAGA, the binding signal is 1.12 fold enrichment (6-mer frequency, TF over GST control) with HSF1 and 1.03 fold enrichment (6-mer frequency, TF over GST control) with CRX.

As to CAGAAC, the binding signal with HSF1 is 1.62 fold enrichment (6-mer frequency, TF over GST control); in the assay with ETV7 it was 1.03 fold enrichment (6-mer frequency, TF over GST control).

Regarding GGATTC, the binding signal with HSF1 was 1.13 fold enrichment (6-mer frequency, TF over GST control); with CRX, 1.15 fold enrichment (6-mer frequency, TF over GST control); in the assay with ETV3L, 1.02 fold enrichment (6-mer frequency, TF over GST control); with SPDEF it was 1.07 fold enrichment (6-mer frequency, TF over GST control).

Consider TTCGGG, for which the binding signal is 1.58 fold enrichment (6-mer frequency, TF over GST control) with HSF1; 1 fold enrichment (6-mer frequency, TF over GST control) with CRX; 1.03 fold enrichment (6-mer frequency, TF over GST control) in the assay with ETV3.

For GGATTA, the binding signal in the assay with HSF1 was 3.05 fold enrichment (6-mer frequency, TF over GST control); with CRX, 5.42 fold enrichment (6-mer frequency, TF over GST control); with SPDEF it was 1.02 fold enrichment (6-mer frequency, TF over GST control).

Regarding CAGAAA, the binding signal with HSF1 is 1.99 fold enrichment (6-mer frequency, TF over GST control); with CRX, 1.07 fold enrichment (6-mer frequency, TF over GST control); with ETV7, 1.02 fold enrichment (6-mer frequency, TF over GST control).

Take GCGAAG: the binding signal in the assay with EHF is 1 fold enrichment (6-mer frequency, TF over GST control); with HSF1 it was 1.15 fold enrichment (6-mer frequency, TF over GST control).

Turning to AGGATC, the binding signal with HSF1 is 1.08 fold enrichment (6-mer frequency, TF over GST control); with CRX it was 1.2 fold enrichment (6-mer frequency, TF over GST control); in the assay with SPDEF, 1.2 fold enrichment (6-mer frequency, TF over GST control).

For the sequence CTGTGG, the binding signal with SPIC was 1.1 fold enrichment (6-mer frequency, TF over GST control).

For AGGATT, the binding signal in the assay with HSF1 was 1.78 fold enrichment (6-mer frequency, TF over GST control); with CRX, 2.82 fold enrichment (6-mer frequency, TF over GST control); with ETV3L it was 1.03 fold enrichment (6-mer frequency, TF over GST control); with SPDEF, 1.04 fold enrichment (6-mer frequency, TF over GST control).

CAAAGA: the binding signal is 1.01 fold enrichment (6-mer frequency, TF over GST control) with ELF1; 1.03 fold enrichment (6-mer frequency, TF over GST control) with ELK3; 1.1 fold enrichment (6-mer frequency, TF over GST control) with HSF1; 1.05 fold enrichment (6-mer frequency, TF over GST control) with CRX; 1.02 fold enrichment (6-mer frequency, TF over GST control) in the assay with ETV1.

As for CGAGAA, the binding signal was 3.31 fold enrichment (6-mer frequency, TF over GST control) with HSF1; 1.27 fold enrichment (6-mer frequency, TF over GST control) in the assay with CRX; 1.01 fold enrichment (6-mer frequency, TF over GST control) with ETV7.

TTCGTG: the binding signal with SPIB was 1.04 fold enrichment (6-mer frequency, TF over GST control); with HSF1 it was 1.1 fold enrichment (6-mer frequency, TF over GST control).
